Screens from PubChem BioAssay.
D1 ag: Allosteric Agonists of the Human D1 Dopamine Receptor: qHTS; D(1A) dopamine receptor (Homo sapiens), P21728; HEK293 T-REx D1 cells, calcium flux, agonist mode; activation, % at 2 µM; actives 1% (n = 360,000); AID 504660, 2011
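Agonism was scored from calcium flux recorded over 180 s (1 read/s) after pintool compound addition, following a 10-cycle baseline. Cells were inducible force-coupled HEK293 TREx D1, plated overnight at 30 C and loaded with no-wash calcium dye.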
D1 antagonist: Antagonist of Human D 1 Dopamine Receptor: qHTS. D(1A) dopamine receptor (Homo sapiens), P21728. HEK293 TREx D1 cells, calcium flux, dopamine EC80; active compounds read low. activity change, negative = inhibition, % at 10 µM. actives 3.2% (n = 360,000). AID 504652, 2011; in the data active = activity change below about -30%
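Antagonism measured as reduced calcium response to an EC80 dopamine addition following 180 s compound pre-read; cells were inducible HEK293 Trex D1 plated overnight at 30 C, read kinetically at 1 cycle/sec.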
USP1-UAF1 inh: Inhibitors of USP1/UAF1: Primary Screen | Ubiquitin carboxyl-terminal hydrolase 1 (Homo sapiens), O94782 | recombinant USP1/UAF1, Ub-Rhodamine cleavage fluorescence | Potency, µM (titrated, usually from 57.1 µM), actives largely listed as inhibitors | actives 0.23% (n = 390,000); active = well fitted inhibition curve with a large enough effect; inconclusive = small, poorly fitted or top-dose-only effect; inactive = no such curve, though single readings can be large or run the other way; note: nearly all actives have a fitted effect of over 60% in size
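In this screen, compounds sit with the deubiquitinase complex (1nM) for 15 min at room temperature before Ub-Rho is added at 150nM final. Fluorescence rise is then followed for 6 reads every 60 seconds.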
D1 potentiator: Potentiators of Human D1 Dopamine Receptor: qHTS; HEK293 TREx D1 cells, calcium flux, dopamine EC20 potentiation; potentiation, % at 10 µM; actives 0.036% (n = 360,000); in the data active = potentiation above about 30%
TRHR PAM: qHTS for Small Molecule Agonists and Allosteric Enhancers of Human TRH Receptor: Primary Screen for Enhancers; Thyrotropin-releasing hormone receptor (Homo sapiens), P34981; TRHR cells, fluo-8 calcium fluorescence, EC20 TRH enhancement; enhancement, % at 2 µM; actives 0.66% (n = 360,000); in the data active = enhancement above about 30%
Target sequence (P34981 whole entry, looked up): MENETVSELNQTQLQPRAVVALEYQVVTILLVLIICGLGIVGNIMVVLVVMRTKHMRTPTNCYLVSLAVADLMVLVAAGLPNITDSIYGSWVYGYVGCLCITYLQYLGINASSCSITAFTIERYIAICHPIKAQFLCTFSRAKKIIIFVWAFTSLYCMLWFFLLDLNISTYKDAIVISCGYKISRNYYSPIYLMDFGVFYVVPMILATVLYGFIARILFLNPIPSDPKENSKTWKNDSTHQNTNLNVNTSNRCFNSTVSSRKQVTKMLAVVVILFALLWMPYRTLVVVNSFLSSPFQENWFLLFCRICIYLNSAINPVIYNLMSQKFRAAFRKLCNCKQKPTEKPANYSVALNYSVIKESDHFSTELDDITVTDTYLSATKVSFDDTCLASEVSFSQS
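Enhancer read-out: after compound pinning and an initial kinetic agonist-mode read, an EC20 of TRH (10 nM final) was injected and fluo-8 calcium signal (Ex 480/Em 530) followed at 1 s/cycle for 100 cycles in TRHR-expressing cells.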
TRHR ag: qHTS for Small Molecule Agonists and Allosteric Enhancers of Human TRH Receptor: Primary Screen for Agonists; Thyrotropin-releasing hormone receptor (Homo sapiens), P34981; TRHR cells, calcium flux fluo-8, FDSS agonist mode; activation, % at 2 µM; actives 0.18% (n = 360,000)
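Agonist-mode FDSS calcium read (Ex 480/Em 530, 1 s cycles) in 1536-well TRHR cells with fluo-8 dye, after 10-cycle baseline and 23 nL compound addition; TRH at EC20 (10 nM final) added afterwards for the enhancer phase.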
A number is an active result; . = inactive; ? = inconclusive; / = not tested or not shown; ! = not confirmed by another sample. This is a sample that favours compounds with a hit; in the whole collection about 4.4% have one here. Cut-off read from the data, not from the text of the source, unless noted: active = activation above about 30%; inactive = the rest.

SMILES	D1 ag	D1 antagonist	USP1-UAF1 inh	D1 potentiator	TRHR PAM	TRHR ag
CCc1ccc(-c2cc(C)no2)cc1S(=O)(=O)NCCCN1CCN(c2ccccc2)CC1	.	-67	.	.	.	.
Cc1ccc(C)c(CN2CCC(CNC(=O)Nc3ccc(Cl)cc3)CC2)c1	.	-32.7	.	.	.	.
CCCCOc1ccccc1C1CC(=O)NC2=C1C(=O)CCC2 (centres undefined)	.	-48	.	.	.	.
CCOc1ccccc1NC(=O)Cn1c(=O)n(Cc2ccco2)c(=O)c2cccnc21	.	.	.	.	44.4	.
C#Cc1ccc([C@@H]2C=C(C(=O)O)O[C@H](OCc3ccc(CO)cc3)C2)cc1	.	-39	.	.	.	.
CSc1ccc(CN2CCN(C(=O)c3ccc([N+](=O)[O-])cc3)CC2)cc1	.	-60	.	.	.	.
CCC(C)NC(=O)c1sc2nc(C)c(C(=O)Nc3ccc(C)cc3C)c(-c3ccc(NC(C)=O)cc3)c2c1N (centres undefined)	.	.	.	.	.	.
CCC(Sc1nnc(-c2ccc(OC)c(OC)c2)c(-c2ccc(OC)c(OC)c2)n1)C(=O)NC1CCCC1 (centres undefined)	.	.	.	.	.	.
O=C(O)/C=C/c1cc(F)c(S(=O)(=O)N2CCN(S(=O)(=O)c3ccc4c(c3)OCCO4)CC2)cc1F	.	.	/	.	.	.
O=C(NCCn1ccc2ccccc21)c1cccc([N+](=O)[O-])c1	.	-37	.	.	.	.
O=[N+]([O-])c1ccc(NN=Cc2cccc([N+](=O)[O-])c2)cc1	/	/	.	/	/	/
N#Cc1ccsc1NC(=O)CN1C(=O)NC2(CCCC2)C1=O	.	-33	/	.	.	.
COc1cc(OC)c(NC(=O)CCc2nc(C3=CCN(Cc4cccc(Cl)c4)CC3)no2)cc1Cl	.	.	.	.	.	.
COc1ccccc1OCC(=O)Nc1sc2c(c1C(N)=O)CCC2	/	/	.	/	/	/
CCNc1nc(Oc2ccc(=O)[nH]n2)nc(SC)n1	.	.	.	.	32	.
C[C@@H]1C=C(C(=O)N2CCN(Cc3ccc4c(c3)OCO4)CC2)O[C@H](OCCCCO)C1	.	-37.6	.	.	.	.
CCOc1ccc(S(=O)(=O)c2cn(Cc3ccc(C)cc3)c3ccc(OC)cc3c2=O)cc1	.	.	.	.	.	.
CCN(C(=O)Nc1cn(CC(C)C)c(=O)c2ccccc12)c1cc(C)ccc1C	.	.	.	.	.	.
O=C(COc1ccccc1Cl)Nc1ccc(N2CCCC2)cc1	.	.	.	.	.	.
Cc1cc(NC(=O)CCc2nc3cccnc3n2-c2ccccc2)ccc1Br	.	.	.	.	.	.
COCCCNCCCCOc1ccc(Br)cc1C	37	-35	.	.	.	.
COc1ccc(CCC(=O)Nc2cccc(Cl)c2)cc1	.	-45	.	.	.	.
O=C(CNC(=O)C1CCCCC1)NNC(=O)c1ccccc1Br	.	-35	.	.	.	.
CCc1ccc(NC(=O)CN(c2ccc(C)cc2)S(=O)(=O)c2cccs2)cc1	.	.	.	.	.	.
CCCCn1c(-c2c(Cl)c(C)nn2C)n[nH]c1=S	.	.	.	.	.	.
SMILES	D1 ag	D1 antagonist	USP1-UAF1 inh	D1 potentiator	TRHR PAM	TRHR ag
CCC(=O)OCc1c(C(F)(F)F)nn(C)c1Sc1ccc(F)cc1	.	.	.	.	.	.
Oc1ccccc1N=Cc1c(O)ccc2ccccc12	101	.	?	.	.	.
Cc1cc2c(s1)c1cnn(Cc3ccc(Cl)cc3)c(=O)c1n2C	.	.	/	.	.	.
O=C(O)c1cc(-n2c(/C=C\c3ccc(F)cc3)nc3ccccc3c2=O)ccc1Cl	.	-32	.	.	.	.
CCc1ccccc1NC(=O)c1nnn(CC(=O)Nc2c(C)cc(C)cc2C)c1N	.	.	?	.	.	.
O=C(c1ccc(COc2ccccc2Cl)o1)N1CCCC1	.	.	.	.	.	.
Cc1cn2c(=O)cc(COC(=O)c3cccc(NC(=O)c4ccccc4C)c3)nc2s1	.	-59.0	.	.	.	.
CCOC(=O)C1CCN(C(=O)CN2c3ccc(CC)cc3-c3ccccc3S2(=O)=O)CC1	.	-33	.	.	.	.
CC(C)NC(=O)Nc1cccc(Cl)c1	.	-40.2	.	.	.	.
COc1cc(OC)cc(C(=O)Nc2cccc(-c3ccc(N4CCOCC4)nn3)c2)c1	.	.	.	.	.	.
O=C(NCC1CCCO1)c1ccc(OC2CCN(C(=O)C3CC3)CC2)cc1 (centres undefined)	.	-34	.	.	.	.
Cc1cccc(N2CCN(CCNC(=O)C3COc4ccccc4C3)CC2)c1C (centres undefined)	.	-51	.	.	.	.
CN(Cc1ccccc1Br)C(=O)CN1C(=O)NC2(CCCCCC2)C1=O	.	-76	.	.	.	.
CCOC(=O)c1c(C)sc(-c2c(-c3cc(C)ccc3C)[nH]c3c2c(=O)n(C)c(=O)n3C)c1O	277	.	28µM	.	.	.
NC(N)=Nc1nc(C2COc3ccccc3O2)cs1 (centres undefined)	.	-31	.	.	.	.
Cc1cccc(Cn2ncc3c4sc(C)cc4n(C)c3c2=O)c1	.	.	/	.	.	.
Cc1ccc(Cl)cc1N1CCN(CCCNC(=O)c2ccc3nc(N4CCCCC4)sc3c2)CC1	.	.	.	.	.	.
CCOC(=O)c1cccc(NC(=O)c2cc(C)nc3c2c(C)nn3-c2ccc(C)cc2)c1	.	.	.	.	.	.
CCSc1nc2ccccc2c(OCc2ccccc2Cl)c1C(=O)OC	.	.	?	.	.	.
CCN1CCN(c2ccc(NC(=O)Cc3ccccc3)cc2)CC1	.	-62	.	.	.	.
